Data published in article PMC4336329 (PLoS ONE, 2015).
Screen size: about 310,000 compounds; about 14,000 (4.5%) showed an effect of 50% or more. Effects have a minus sign here. Shown is part of a subset that was picked to be rich in strong results.

target: human ether-à-go-go-related gene (hERG) potassium channel (human, UniProt Q12809); test: primary screen, population patch clamp on CHO cells stably expressing hERG; higher = less effect of the substance
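Note: peak tail current of the secondary pulse compared with the same well before compound.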

Chain of human ether-à-go-go-related gene (hERG) potassium channel (Q12809 whole entry, looked up): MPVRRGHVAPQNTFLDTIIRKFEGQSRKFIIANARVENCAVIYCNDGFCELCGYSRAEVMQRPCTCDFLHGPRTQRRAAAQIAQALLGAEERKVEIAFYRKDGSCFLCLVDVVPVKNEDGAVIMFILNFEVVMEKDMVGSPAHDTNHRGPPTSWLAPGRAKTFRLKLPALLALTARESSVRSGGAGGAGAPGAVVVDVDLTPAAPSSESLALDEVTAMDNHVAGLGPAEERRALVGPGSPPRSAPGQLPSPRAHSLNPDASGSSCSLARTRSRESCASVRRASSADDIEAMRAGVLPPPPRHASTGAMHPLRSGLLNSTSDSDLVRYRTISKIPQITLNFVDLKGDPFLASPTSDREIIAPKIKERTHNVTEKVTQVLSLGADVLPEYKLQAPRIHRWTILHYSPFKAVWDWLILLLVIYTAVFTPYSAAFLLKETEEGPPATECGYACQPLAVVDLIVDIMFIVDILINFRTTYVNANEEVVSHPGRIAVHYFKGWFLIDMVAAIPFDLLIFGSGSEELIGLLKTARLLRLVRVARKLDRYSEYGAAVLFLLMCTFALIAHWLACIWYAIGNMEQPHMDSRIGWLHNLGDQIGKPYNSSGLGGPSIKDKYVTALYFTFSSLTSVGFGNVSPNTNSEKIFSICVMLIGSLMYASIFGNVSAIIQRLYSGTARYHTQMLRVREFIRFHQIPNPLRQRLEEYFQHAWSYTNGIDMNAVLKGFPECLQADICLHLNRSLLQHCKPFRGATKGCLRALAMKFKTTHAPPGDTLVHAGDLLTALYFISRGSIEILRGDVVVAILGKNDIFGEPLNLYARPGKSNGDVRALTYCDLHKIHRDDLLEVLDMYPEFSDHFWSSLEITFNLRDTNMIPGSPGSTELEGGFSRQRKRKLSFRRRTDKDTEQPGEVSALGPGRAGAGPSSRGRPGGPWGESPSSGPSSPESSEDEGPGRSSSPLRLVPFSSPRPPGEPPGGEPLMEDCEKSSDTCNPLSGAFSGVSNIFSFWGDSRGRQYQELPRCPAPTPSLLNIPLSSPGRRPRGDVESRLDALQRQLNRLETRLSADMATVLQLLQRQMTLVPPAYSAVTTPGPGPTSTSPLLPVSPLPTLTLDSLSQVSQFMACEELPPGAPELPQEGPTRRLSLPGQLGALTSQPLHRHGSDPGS

Point of comparison: `Cc1nc2ccccn2c1P(=Nc1ccccc1)(N(C)C)N(C)C`, “hERG current change (%, negative = inhibition) at 10uM” value -52.5%. Against it:
- Cn1c(N)c(C(=O)CNC2CCCCC2)c(=O)n(C)c1=O — higher, 5.61%
- COc1ccc(-c2cc(-c3n[nH]c(=S)n3-c3ccccc3Cl)[nH]n2)cc1 — higher, 13.5%
- Nn1c(Cc2cccc3ccccc23)nnc1SC1CCOC1=O (stereo not drawn) — higher, -0.158%
- Cc1ccc(-c2cc(C(=O)N/N=C/C=C/c3ccccc3)n[nH]2)o1 — higher, -7.76%
- Cc1ccc(C)c(N2CCN(c3ncccc3[N+](=O)[O-])CC2)c1 — higher, 2.42%
- COc1cc(NC(=O)C2=C(C)OCCS2)c(Cl)cc1C(=O)NCCN1CCN(C)CC1 — higher, -47.1%
- CCN(CC)CCCNC(=O)c1cc(Cl)c(NC(=O)C2=C(C)OCCS2)cc1OC — lower, -61.5%
- CCCNC(=O)c1cc(Cl)c(NC(=O)C2=C(C)OCCS2)cc1OC — higher, -14.5%
- COc1cc(NC(=O)C2=C(C)OCCS2)c(Cl)cc1C(=O)NCCN(C)C — higher, -3.65%
- CCOCCCNC(=O)c1cc(Cl)c(NC(=O)C2=C(C)OCCS2)cc1OC — higher, -9.78%
- CCN1CCN(CCNC(=O)c2cc(Cl)c(NC(=O)C3=C(C)OCCS3)cc2OC)CC1 — lower, -73.4%
- O=C(CCS(=O)(=O)c1ccccc1)Nc1ccc(Cl)cn1 — higher, -3.42%
- CCN(CC)C(=O)Cn1cc(C(=O)C(=O)NCCCn2ccnc2)c2ccccc21 — higher, 27.8%
- CCCN1C(=O)COc2ccc(C(=O)c3ccccc3C(=O)O)cc21 — higher, 17.7%
- CC(c1ccccc1)N1C(=O)c2ccc(C(=O)NCc3cccnc3)cc2C1=O (stereo not drawn) — higher, -18.4%
- O=C(NC(=S)N(Cc1ccccc1)Cc1ccccc1)C1CCCCC1 — higher, 12.6%
- COc1ccc(C(=O)N2CCN=C2SC)cc1 — higher, 1.04%
- O=S(=O)(Nc1cccnc1)c1cc(Cl)ccc1Cl — higher, 9.51%
- Cc1ccc(CN2CCCC(C(=O)c3sccc3C)C2)o1 (stereo not drawn) — higher, -11%
- COc1cc(CN2CCCC(C(=O)c3sccc3C)C2)cc(OC)c1O (stereo not drawn) — higher, -47.8%
- CCOC(=O)C1CCCN(Cc2cc(OC)c(O)c(OC)c2)C1 (stereo not drawn) — higher, -2.31%
- COc1cc(CN2CCCC(C(=O)c3ccc(C(C)(C)C)cc3)C2)cc(OC)c1O (stereo not drawn) — higher, -47.3%
- COc1ccc(O)c(CN2CCCC(C(=O)c3sccc3C)C2)c1 (stereo not drawn) — higher, 9.89%
- COCc1ccc(CN2CCCC(C(=O)c3sccc3C)C2)o1 (stereo not drawn) — higher, 5.56%
- COc1cc(CN2CCCC(C(=O)c3ccc(SC)cc3)C2)cc(Cl)c1O (stereo not drawn) — lower, -72.8%
- COc1cc(CN2CCCC(C(=O)c3sccc3C)C2)cc(Cl)c1O (stereo not drawn) — lower, -53.8%
- COc1ccc(OC)c(CN2CCCC(C(=O)c3sccc3C)C2)c1 (stereo not drawn) — lower, -63.9%
- CCc1ccc(CN2CCCC(C(=O)c3sccc3C)C2)o1 (stereo not drawn) — higher, 2.99%
- COc1cc(OC)c(OC)cc1CN1CCCC(C(=O)c2sccc2C)C1 (stereo not drawn) — lower, -63.4%
- O=C(CCn1cnc2ccccc2c1=O)Nc1ccc2c(c1)OCCO2 — higher, 15.1%
- Cc1cc(C(=O)N(C)C2CCCCC2)no1 — higher, 11.7%
- CC(=O)O[C@H]1CC[C@@]2(C)[C@@H](CC[C@@H]3[C@@H]2CC[C@]2(C)[C@@H](C(C)(C)O)C[C@@H]32)C1 — higher, 9.09%
- CC(C)(C)S(=O)(=O)/C(C#N)=N/Nc1ccc(C#N)cc1 — higher, 22.1%
- CN(CCc1ccccn1)C(=O)Nc1ccc(F)cc1 — higher, 12.7%
- COc1ccccc1/C=N/Nc1nc(C)c(C(C)=O)s1 — higher, 5%
- CC(Oc1ccccc1)C(=O)N1CCC2(CC1)Oc1ccc(F)cc1C(=O)C21CC(c2cccnc2)=NO1 (stereo not drawn) — higher, -20.5%
- [Cl-].c1ccc(COc2ccc(-c3sc(Nc4ccccc4)n[n+]3-c3ccccc3)cc2)cc1 — higher, -43.9%
- O=C(CSc1nc(C(F)(F)F)cc(=O)[nH]1)N1CCCC1 — higher, 19%
- Cc1ccc(NCc2ccco2)cc1C.O=C(O)C(=O)O — higher, 1.93%
- Cc1onc(-c2c(Cl)cccc2Cl)c1C(=O)Nc1nc(C(C)(C)C)cs1 — higher, -26.4%
- COc1ccc(CN2CCCC(C(=O)c3sccc3C)C2)cc1O (stereo not drawn) — lower, -71.9%
- Cc1ccsc1C(=O)C1CCCN(CCO)C1 (stereo not drawn) — higher, 5.34%
- Cc1nc(CCNC(=O)CC2C(=O)NCCN2Cc2ccc(F)cc2)sc1C (stereo not drawn) — higher, 12.3%
- O=C(OCc1cccc([N+](=O)[O-])c1)c1ccc2ccccc2n1 — higher, 7.33%
- CC(C)C(OC(=O)CN1C(=O)c2ccccc2C1=O)C(=O)NC1CCCC1 (stereo not drawn) — higher, 18.7%
- COC(=O)CNC(=O)C12CC3CC(C1)CC(c1ccc(C)cc1)(C3)C2 — higher, 12.9%
- C=CCn1c(O)c(C=NCCCOc2ccc(CC)cc2)c(=O)[nH]c1=S — higher, 21.8%
- C=CCN(CC=C)C(=O)C1CCN(Cc2ccc(OCc3ccccc3)cc2)CC1.O=C(O)C(=O)O — lower, -68%
- CCN(CC)C(=O)C1CCN(Cc2cccc(OCc3ccccc3)c2)CC1.O=C(O)C(=O)O — higher, -39.6%
- O=C(NCc1ccccn1)C1CCN(Cc2cccc(OCc3ccccc3)c2)CC1.O=C(O)C(=O)O — higher, -35.7%
- CCCCN(C)C(=O)C1CCN(Cc2cccc(OCc3ccccc3)c2)CC1.O=C(O)C(=O)O — lower, -67.7%
- NC(=O)C1CCN(Cc2ccc(OCc3ccccc3)cc2)CC1.O=C(O)C(=O)O — higher, -29.5%
- CCN(CC)C(=O)C1CCN(Cc2ccc(OCc3ccccc3)cc2)CC1.O=C(O)C(=O)O — higher, -48.7%
- CCCCN(C)C(=O)C1CCN(Cc2ccc(OCc3ccccc3)cc2)CC1.O=C(O)C(=O)O — lower, -73.4%
- COc1cccc(NC(=O)c2nn(C)c3c2CS(=O)(=O)c2ccccc2-3)c1 — higher, 8.68%
- O=C(NCCCc1ccccc1)c1cccc([N+](=O)[O-])c1 — higher, -23%
- COc1ccc(COC(=O)Nc2cn(C)nc2C(F)(F)F)cc1 — higher, -7.76%
- C=C(C)C(=O)N1CC2(CC(c3cccc(NC(=O)COc4ccc(Cl)cc4)c3)=NO2)C[C@@H]1C(N)=O (stereo partly drawn) — higher, -15.3%
- CN1Cc2c(N3CCOCC3)nc(SCCC#N)c(C#N)c2CC1(C)C — higher, -2.45%
- COc1ccc(Cc2nnc(NC(=O)c3ccco3)s2)cc1OC — higher, 5.42%
- c1ccc2[nH]c(CSc3nccs3)nc2c1 — higher, -6.76%
- O=C(Cn1cnc2c(nnn2Cc2ccccc2)c1=O)c1ccccc1 — higher, -8%
- COCCN(Cc1cc2ccc(C)c(C)c2nc1Cl)C(=O)N1CCOCC1 — higher, -11%
- OCC1(CCOc2ccccc2)CCN(Cc2nc3ccc(F)cc3[nH]2)CC1 — lower, -55%
- OCC1(CCOc2ccccc2)CCN(Cc2cn[nH]c2-c2ccc(F)cc2)CC1 — lower, -71.6%
- Cc1ccccc1CC1(CO)CCCN(Cc2cn[nH]c2-c2ccccc2)C1 (stereo not drawn) — higher, -23.9%
- OCC1(CCOc2ccccc2)CCN(Cc2cn[nH]c2-c2ccccc2)CC1 — lower, -74.4%
- OCCC1CN(Cc2nc3ccc(F)cc3[nH]2)CCN1C1CCCC1 (stereo not drawn) — higher, -15.9%
- OCC1(CC2CCCCO2)CCN(Cc2nc3ccccc3[nH]2)CC1 (stereo not drawn) — higher, 18%
- CC1CCN(CC(=O)Nc2ccc(S(=O)(=O)N3C(C)CCCC3C)cc2)CC1 (stereo not drawn) — higher, 3.93%
- O=C(Cc1ccccc1)NCCc1cnc[nH]1 — higher, 17.4%
- COc1ccc(C(=O)NCC(C)NC(=O)c2ccc(OC)c(OC)c2)cc1OC (stereo not drawn) — higher, 13.8%
- COC(=O)Cc1ccc(NC(C)=O)cc1 — higher, 8.79%
- COc1cccc(NC(=O)CCC(=O)NCc2ccco2)c1 — higher, 17.2%
- Cc1c(Cl)cccc1NC(=S)/C(=C(\[O-])c1ccc(Cl)s1)[n+]1ccccc1 — higher, 3.76%
- Cc1cc(C=C2C(=O)c3ccccc3C2=O)c(C)n1-c1ccc(C(=O)O)cc1 — higher, 1.68%
- Cc1nn2c(C(F)(F)F)cc(-c3ccc(Cl)cc3)nc2c1C(=O)N1CCOCC1 — higher, -13.6%
- CCN(CC)P(=S)(c1c(C)nc2ccccn12)c1c(C)nc2ccccn12 — higher, -9.33%
- CCN(CC)P(=O)(c1ccccc1)c1c(C)nc2ccccn12 (stereo not drawn) — higher, -3.24%
- N#Cc1c(SCC(=O)Nc2nc3ccc(Br)cc3s2)sc2c(O)cc(=O)[nH]c12 — higher, 9.27%
- CC(C)CNC(=S)NC(=O)c1ccc(F)cc1 — higher, 5.45%
- COc1ccc(C(=O)N/N=C(\C)c2ccc3c(c2)C2C=CCC2C(c2ccccc2)N3)cc1 (stereo not drawn) — higher, -1.79%
- COC(=O)c1ccc(C2Nc3ccc(/C(C)=N/NC(=O)C(OC)c4ccccc4)cc3C3C=CCC32)cc1 (stereo not drawn) — lower, -76.2%
- CC(=O)c1ccc2c(c1)C1C=CCC1C(c1ccncc1)N2 (stereo not drawn) — higher, -21%
- CCN(CC)C(=O)c1csc(Nc2ccc(C)cc2)n1 — higher, -34.8%
- S=C(NCc1cccnc1)Nc1cccc2ccccc12 — higher, -9.3%
